For 34 compounds, inhibition results are on record in PubChem BioAssay.

Common to all, as to assay: inhibition of PEG-3 promoter-driven reporter – cell-based, HeLa, luciferase, CREF/GAPDH counter-screen panel, dose response (AID 624167)
In general terms: The purpose of a counterscreen is to sort out artefacts and off-target activity.

Assay [1] addresses PEG-3 (UniProt Q6IN02). The note with it: CREF/GAPDH counter-screens; HeLa PEG-Prom luciferase reporter, overnight, run 1, dose range 1, at 100 µM (top of the series) unless noted.
The target in assay [2] is PEG-3 (UniProt Q6IN02). The following applies: CREF/GAPDH counter-screens; HeLa PEG-Prom luciferase reporter, overnight, run 2, dose range 1, at 100 µM (top of the series) unless noted.
Assay [3] relates to Rat fibroblasts (CREF). The note with it: CREF/GAPDH counter-screens; run 1, dose range 1, at 100 µM (top of the series).
Assay [4] relates to Rat fibroblasts (CREF). The following applies: CREF/GAPDH counter-screens; run 2, dose range 1, at 100 µM (top of the series).

Structures are written as SMILES.

The inhibition is the change of the read-out against control, counted positive when it falls.

PEG-3, sequence (Q6IN02 whole entry, looked up): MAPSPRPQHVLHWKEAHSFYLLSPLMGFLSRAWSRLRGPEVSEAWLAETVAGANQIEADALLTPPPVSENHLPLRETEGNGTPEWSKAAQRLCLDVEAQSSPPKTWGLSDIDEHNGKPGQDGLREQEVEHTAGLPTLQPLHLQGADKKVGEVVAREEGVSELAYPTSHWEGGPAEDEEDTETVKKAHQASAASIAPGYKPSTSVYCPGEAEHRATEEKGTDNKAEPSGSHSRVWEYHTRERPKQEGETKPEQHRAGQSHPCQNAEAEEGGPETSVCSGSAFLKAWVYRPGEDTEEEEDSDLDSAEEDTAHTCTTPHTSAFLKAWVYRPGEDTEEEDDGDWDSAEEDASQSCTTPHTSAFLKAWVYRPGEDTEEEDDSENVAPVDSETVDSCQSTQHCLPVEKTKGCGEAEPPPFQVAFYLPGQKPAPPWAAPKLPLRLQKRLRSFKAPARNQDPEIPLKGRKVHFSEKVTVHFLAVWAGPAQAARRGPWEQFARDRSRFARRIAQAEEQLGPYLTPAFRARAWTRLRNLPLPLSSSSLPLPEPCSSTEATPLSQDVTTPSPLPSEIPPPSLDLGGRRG

For the compound `COc1ccc(/C=C2/CCCC(CN(C)C)C2=O)cc1` (stereo unspecified), the inhibition in the assay with PEG-3 [1] worked out at 99.5%; with PEG-3 [2], 98.8%; in the assay with Rat fibroblasts (CREF) [3], 95.5%; in the assay with Rat fibroblasts (CREF) [4], 68.5%.
On the same counts, the results for `Oc1c(I)cc(Cl)c2cccnc12` are 71.1%, 41.4%, 87% and 85.5%.
On the same counts, the results for `CCCCC(=O)NC(c1ccccc1)c1ccc2cccnc2c1O` (stereo unspecified) are 90.4%, 93.6%, -26% and -7.89%.
The matching figures for `CCOc1ccc(OCc2cccc(C(=O)O)c2)cc1`: 91.5%, 91.5%, 96.6% and 97.5%.
Regarding `CN=c1sc2c(n1C)C(=O)c1ccccc1C2=O`, the inhibition in the assay with PEG-3 [1] turned out to be 101%; with PEG-3 [2] it was 98.9%; in the assay with Rat fibroblasts (CREF) [3] it was 97.8%; with Rat fibroblasts (CREF) [4], 98.9%.
Consider `CC(=O)c1sc2c(c1OC(=O)c1ccc(Cl)cc1Cl)c(=O)n(-c1ccccc1)c(=S)n2-c1ccccc1`, for which the inhibition with PEG-3 [1] came out at 82.6%; with PEG-3 [2] it was 96.3%; in the assay on Rat fibroblasts (CREF) [3] it was 14.9%; in the assay on Rat fibroblasts (CREF) [4], 61.6%.
Turning to `CC(C)Cc1ccc(C(C)C(N)=NCCc2ccccc2)cc1` (stereo unspecified), the inhibition was 97.4% in the assay with PEG-3 [1], 102% with PEG-3 [2], 100% in the assay with Rat fibroblasts (CREF) [3] and 99.2% with Rat fibroblasts (CREF) [4].
The matching figures for `Cc1ccc(/C=C2\SC(=S)N(CCCC(=O)NNC(=O)c3ccccc3O)C2=O)cc1`: 81.6%, 73.5%, 10.1% and 11%.
In the case of `Cc1cccc(OCC(=O)NCC(=O)N/N=C/c2cc(Br)cc(Br)c2O)c1`, the inhibition came out at 75% with PEG-3 [1], 86.2% in the assay with PEG-3 [2], 65.6% in the assay with Rat fibroblasts (CREF) [3] and 74.7% with Rat fibroblasts (CREF) [4].
The matching figures for `CN=c1scc(-c2ccccc2F)n1/N=C/c1ccc[nH]1`: 98.7%, 99.8%, 100% and 100%.
The matching figures for `CN(C)S(=O)(=O)c1ccc(-c2csc(N/N=C/c3ccc(O)cc3)n2)cc1`: 99.1%, 101%, 97.4% and 98.8%.
For `COc1ccc(-n2c(O)c(/C=N/Nc3nc(C)cc(C)n3)c3ccccc3c2=O)cc1OC`, the inhibition with PEG-3 [1] came out at 57.2%; with PEG-3 [2], 63.9%; with Rat fibroblasts (CREF) [3] it was 80.4%; in the assay with Rat fibroblasts (CREF) [4] it was 68.5%.
The matching figures for `O=C1C(Cl)=C(Nc2ccccc2)C(=O)c2ccccc21`: 102%, 101%, 96.9% and 99.8%.
The matching figures for `OCCNc1c2ccccc2nc2ccccc12`: 99.6%, 98.1%, 73.9% and 94.8%.
Consider `C=CCn1c(C)cc(C(=O)COc2ccc(C)nc2[N+](=O)[O-])c1C`, for which the inhibition with PEG-3 [1] came out at 61.3%; in the assay with PEG-3 [2], 43.4%; in the assay with Rat fibroblasts (CREF) [3], 42.2%; with Rat fibroblasts (CREF) [4], 46.5%.
With `O=C(CNCCC1=CCCCC1)Nc1ccc(N2CCCCCC2)cc1`, the inhibition was 102% in the assay with PEG-3 [1], 102% with PEG-3 [2], 99.4% in the assay on Rat fibroblasts (CREF) [3] and 100% in the assay with Rat fibroblasts (CREF) [4].
Take `O=C(CN1C(=O)c2ccccc2S1(=O)=O)c1ccc2c(c1)OCCO2`: the inhibition turned out to be 102% with PEG-3 [1], 101% with PEG-3 [2], 95.2% in the assay on Rat fibroblasts (CREF) [3] and 96% in the assay on Rat fibroblasts (CREF) [4].
With `CCSc1nc2ccccc2n1C(=O)/C=C\c1ccc(OC)c(OC)c1`, the inhibition in the assay with PEG-3 [1] was determined as 99.4%; in the assay with PEG-3 [2], 95.2%; in the assay on Rat fibroblasts (CREF) [3], 46.8%; with Rat fibroblasts (CREF) [4] it was 91.8%.
On the same counts, the results for `CCc1ccc(/C=C2\SC(=S)N(CCCC(=O)Nc3ccccn3)C2=O)cc1` are 92.7%, 81%, -3.09% and 94.6%.
`COCCCNC(=O)c1ccc(Cn2c(=O)c3ccccc3n(Cc3ccccc3C#N)c2=O)cc1`: the inhibition in the assay with PEG-3 [1] came to 63.4%; with PEG-3 [2], 64%; with Rat fibroblasts (CREF) [3], 40.3%; in the assay on Rat fibroblasts (CREF) [4], 38.4%.
On the same counts, the results for `Oc1[nH]c2ccc(Br)cc2c1N=NC(=S)N1CCOCC1` are 102%, 99%, 30.5% and 99.1%.
On the same counts, the results for `Clc1ccccc1/C=C/c1nc(-c2ccccn2)no1` are 87.3%, 96.5%, 89.2% and 76.1%.
As to `Cc1ccc(-c2nc(-c3ccccn3)no2)cc1Cl`, the inhibition with PEG-3 [1] worked out at 102%; with PEG-3 [2], 95.2%; with Rat fibroblasts (CREF) [3] it was 99.3%; in the assay with Rat fibroblasts (CREF) [4] it was 99.4%.
On the same counts, the results for `NC1=C(Br)C(=O)c2ncccc2C1=O` are 99.1%, 101%, 98.1% and 98.6%.
On the same counts, the results for `Cc1ccc(/C=C2\SC(=S)N(CCCC(=O)Nc3ccccn3)C2=O)cc1` are 88%, 94.2%, -11.8% and -1.96%.
On the same counts, the results for `CC(C)CCCCCCCCCCCCC(=O)NCC(=O)NC1C(O)C(O)C(Nc2ncnc3nc[nH]c23)OC1C(O)CO` (stereo unspecified) are 102%, 98.2%, 99.5% and 9.65%.
Turning to `CC1=NOC(=O)/C1=C\c1ccc(-c2ccccc2Br)o1`, the inhibition stood at 99.2% with PEG-3 [1], 98.5% in the assay with PEG-3 [2], 94.2% in the assay with Rat fibroblasts (CREF) [3] and 53.8% with Rat fibroblasts (CREF) [4].
The matching figures for `COC1=C(Br)C(=O)c2ncccc2C1=O`: 99.3%, 98.6%, 95.3% and 97.8%.
On the same counts, the results for `O=C(Nc1cccc(C(=O)O)c1)Nc1ccc2c(c1)OCO2` are 95.9%, 94.8%, 84.8% and 85.5%.
The matching figures for `Cc1c([N+](=O)[O-])cc(N2C(=O)C=CC2=O)cc1[N+](=O)[O-]`: 102%, 102%, 99.5% and 100%.
As to `CN1C/C(=C/c2ccccc2[N+](=O)[O-])C(=O)/C(=C\c2ccccc2[N+](=O)[O-])C1`, the inhibition with PEG-3 [1] turned out to be 101%; with PEG-3 [2], 102%; with Rat fibroblasts (CREF) [3], 71.1%; in the assay with Rat fibroblasts (CREF) [4], 95.6%.
For the compound `CCN(CC)S(=O)(=O)c1cccc(C(=O)N/N=C(\C)c2ccc(O)cc2O)c1`, the inhibition in the assay with PEG-3 [1] was 27.3%; in the assay with PEG-3 [2], 69.6%; in the assay with Rat fibroblasts (CREF) [3], 43.3%; with Rat fibroblasts (CREF) [4], 47.7%.
The matching figures for `O=c1c2ccccc2sc2nc(CCl)nn12`: 102%, 102%, -2.66% and 33.8%.
On the same counts, the results for `Cc1ccc(C(=O)Nc2cnc3ccccc3c2)cc1` are 91.5%, 98%, 83.4% and 77.7%.
